# Shown are actives, neighbours in structure and some others; about 14% of the full set was active somewhere.
# HCMV antiviral: blocks human cytomegalovirus replication | HFF cells, HCMV-luciferase reporter, 72 h; active compounds read low | activity change, negative = inhibition, % at 57.5 µM | hit rate 4.5% among 410,000 | AID 1259415; in the data active = activity change below about -60%; inconclusive = no clear call, values can overlap the other calls; inactive = above about -39%
#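 Luciferase read-out from HCMV-luciferase-infected HFFs (MOI 1 PFU/cell) 72 h post infection at 37C; compounds added after 16 h cell attachment; activity normalized between buffer-only basal and Salinomycin (10uM) inhibitor controls.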
# Giardia FBPA inh: Giardia lamblia aldolase inhibition; purified Giardia FBPA; Potency, µM (highest dose often 59.6 µM), inactives show top-dose activity, negative = inhibition, usual class: inhibitors; hit rate 0.71% among 290,000; note: potency is the fitted concentration of half-maximal effect; nearly all actives have a fitted effect of over 55% in size
# Target sequence (A8B2U2 whole entry, looked up): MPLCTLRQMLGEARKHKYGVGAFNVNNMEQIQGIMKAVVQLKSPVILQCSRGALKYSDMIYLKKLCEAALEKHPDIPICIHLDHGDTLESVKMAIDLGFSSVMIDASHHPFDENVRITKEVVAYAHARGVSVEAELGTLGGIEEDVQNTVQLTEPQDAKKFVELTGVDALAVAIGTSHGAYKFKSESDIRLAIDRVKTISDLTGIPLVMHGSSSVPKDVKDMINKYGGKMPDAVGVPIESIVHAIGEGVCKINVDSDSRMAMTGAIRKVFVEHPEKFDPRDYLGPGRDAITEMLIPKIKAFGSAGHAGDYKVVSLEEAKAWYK
#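 40 nM FBPA preincubated 10 min at RT with compound (up to 57.5 uM final), then substrate plus GAPDH/TPI/NAD/arsenate coupling and diaphorase/resazurin added. Fluorescence read after 20 min at RT, 525/598 nm.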
# Pf growth 96h: P. falciparum growth inhibition at 96 hour, primary screen for plastid delayed-death inhibitors; AID 504834; Potency, µM (doses to about 28.7 µM), without a hit: at the top dose activity change, negative = inhibition, most hits filed as inhibitors; P. falciparum luciferase reporter growth, 96 h; hit rate 6.9% among 320,000; note: potency is the fitted concentration of half-maximal effect
#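 Readout is luminescence from an integrated firefly luciferase in P. falciparum. Red cells, 2% hematocrit and 0.05% parasitemia final, were cultured with compound through two parasite generations (96 hours) at 37 C, 5% CO2.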
# Pf growth 48h: P. falciparum growth inhibition at 48 hours (one generation). Potency, µM (top dose mostly 28.7 µM), inactives show top-dose activity change, negative = inhibition, actives largely listed as inhibitors. P. falciparum luciferase growth in erythrocytes, 48 h. AID 504832. hit rate 5.9% among 310,000; note: potency is the fitted concentration of half-maximal effect
#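 A one-generation exposure of luciferase-tagged malaria parasites in RPMI 1640/Albumax erythrocyte culture, 37 C and 5% CO2. Inhibition is inferred from decreased luminescence after adding detection reagent.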
# Sm TGR block: blocks Schistosoma mansoni thioredoxin glutathione reductase; Q962Y6; purified TGR, DTNB reduction, TNB absorbance 405 nm; Potency, µM (top dose mostly 114 µM), for the others: top-dose activity change, negative = inhibition, actives largely listed as inhibitors; hit rate 3% among 360,000; note: potency is the fitted concentration of half-maximal effect; nearly all actives have a fitted effect of over 60% in size
#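 Kinetic colorimetric format: TGR-catalysed, NADPH-driven DTNB reduction monitored via TNB absorbance. Enzyme dispensed at 20 nM; compound exposure 15 min at room temperature before reaction start.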
# An asterisk follows results filed as active; ? = inconclusive; · = no result shown; [ ] = remark or other dose. Unless noted, calls come from the whole dose curve; as a rule, active = well fitted curve in the direction sought with a large enough effect; inconclusive = small, poorly fitted or top-dose-only effect, or another doubt; inactive = no such curve, though single readings can be large; an effect the other way counts as inactive or inconclusive. % is set by controls: 0 for no effect and ±100 for the full control effect.
SMILES,HCMV antiviral,Giardia FBPA inh,Pf growth 96h,Pf growth 48h,Sm TGR block
O=C(O)c1cn(C2CCCCC2)c2ccccc2c1=O,22,-16%,-19%,?,-1%
c1cc[n+](CCCC[n+]2ccccc2)cc1,3,-7%,46%,-7%,17%
CCOC(=O)c1cc(-c2ccccc2)sc1NC(=S)Nc1cc(C)ccn1,-14,3%,13µM*,?,-1%
COc1ccc(N(C(=O)c2cccnc2)S(=O)(=O)c2ccc(Cl)cc2)cc1,30,-15%,5.2µM*,2%,?
C#CCCCO/N=C1/C[C@@H](O)[C@@H](O)[C@@H]2[C@@H]3C(=O)N(CCC(=O)OCC)C(=O)[C@H]3CC[C@H]12,·,0%[12.9 µM],·,·,·
Cc1ccc(/C=C/C(=O)Nc2ccncc2)o1,-10,-8%,240%,29%,8.9µM*
CS(=O)(=O)N1CCC2(CC1)CN(c1cccc(-c3ccccc3)c1)C2,·,-16%,·,·,·
COc1cccc(NC(=O)N2CCc3ccccc3C2)c1,160,·,5%,125%,3%
O=C1CC(SCc2nc3ccccc3[nH]2)C(=O)N1c1ccc(Cl)cc1 (centres undefined),-19,-17%,4%,17%,25µM*
CCOC(=O)C1=C(O)/C(=C\c2ccc(CNS(=O)(=O)c3ccc(Br)cc3)o2)N=C1C,-20,9%,-15%,-6%,40µM*
Cc1ccc([C@@H]2C[C@H]3[C@@H](CN2S(=O)(=O)c2ccc(C)cc2)C(=O)C[C@@H](c2ccc(Cl)cc2)N3S(=O)(=O)c2ccccc2C)cc1,-15,·,·,·,·
C=CCn1c(SCC(=O)NCc2ccco2)nnc1-c1ccc2ccccc2n1,-11,-15%,12%,?,16µM*
CC(C)CC1NC(=O)c2cc3ccccc3cc2-n2c1nc1ccc(F)cc1c2=O (centres undefined),-30,·,·,·,·
COc1ccc(OC)c2c1C(=O)c1ccccc1C2=O,19,?,104%,0%,-2%
O=S(=O)(Cc1ccccc1)C(c1ccccc1)S(=O)(=O)Cc1ccccc1,-13,·,·,·,·
Cc1ccc(CNC(=O)c2ccc(N3CCC4(CC3)CC(c3cccc(Br)c3)=NO4)c(NC(=O)c3cccc(C)c3)c2)cc1,29,·,-7%,?,-6%
COc1ccc(/C=C2\SC(=Nc3ccccc3OC)NC2=O)cc1,4,0%,34%,0.33µM*,-2%
Cc1ccc(NS(=O)(=O)c2ccc(C(=O)NNC(=O)c3ccccc3O)cc2)cc1,-39,·,?,?,-1%
CCCCc1nc(SCC(=O)N2CCCCC2)c2c(=O)n(C)c(=O)n(C)c2n1,-25,·,?,?,0%
COC(=O)c1cc2c(ccn2-c2ccc(F)cc2)n1CC(=O)N1CCN(C(=O)c2ccco2)CC1,0,-7%,12%,?,-7%
COCCNC(=S)N1CCc2cc(OC)c(OC)cc2C1COc1ccc(C(C)C)cc1 (centres undefined),56,-1%,8.3µM*,12µM*,1%
O=[N+]([O-])c1ccc(Nc2nc(NCCO)nc(N3CCCC3)n2)cc1,-33,-19%,53%[5.75 µM],?,-3%
COc1ccc(NC(=O)c2ccco2)cc1N,72,40µM*,8.3µM*,78%,-5%
O=C(CCS(=O)(=O)c1ccc2c(c1)NC(=O)CS2)NCCc1ccccc1,5,5%,6%,30%,32µM*
O=C(N/N=C/c1cc(Cl)ccc1O)c1ccncc1,-12,13%,?,2.3µM*,5%
CN(C(=O)CC1C(=O)NCCN1Cc1ccc(F)cc1)C1CCOCC1 (centres undefined),15,-10%,55%,33%,55%
CCOc1ccc(N(CC(=O)NC2CCCCC2)S(=O)(=O)c2ccc(C)cc2)cc1,-40,-2%,10%,?,-7%
Cn1c(CNC(=O)c2cccs2)nnc1SCC(=O)Nc1ccc(Cl)cc1,-15,11%,?,12µM*,-6%

# Assay outcomes deposited in PubChem by National Center for Advancing Translational Sciences (NCATS).
